Assay results published in the supplement of paper PMC11732987, “Enantioselective OTUD7B fragment discovery through chemoproteomics screening and high-throughput optimisation” (Communications Chemistry, 2025).

Tests used:
Assay in all cases: log2 ratio of Biotin-Ahx-Ub-VS probe labelling (fragment/DMSO); higher = less target engagement (more negative = stronger competition), active = hit call of the paper (q ≤ 0.05, log2 ratio ≤ -1)
Details in all cases: compound concentration: 200 uM; treatment time: 3 h
USP34 = USP34 (UniProt Q70CQ2)
In short: (§1)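 Labelled DUBs from HEK293T lysate were NeutrAvidin-enriched, digested with LysC and trypsin, and run by diaPASEF LC-MS/MS. Before that, each 495 µg sample in Tris/CHAPS/IGEPAL buffer with protease inhibitors was treated in triplicate with fragment at 200 µM or vehicle for 3 h, then with Biotin-Ahx-Ub-VS at 0.5 µM final for 1 h. Values are average log2 ratios of fragment over vehicle by unpaired t-test, based on global-median-normalised Spectronaut label-free quantities from proteins with ≥2 unique peptides.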

USP36 = target: T1, USP36 (UniProt Q9P275)
T1 sequence (whole entry): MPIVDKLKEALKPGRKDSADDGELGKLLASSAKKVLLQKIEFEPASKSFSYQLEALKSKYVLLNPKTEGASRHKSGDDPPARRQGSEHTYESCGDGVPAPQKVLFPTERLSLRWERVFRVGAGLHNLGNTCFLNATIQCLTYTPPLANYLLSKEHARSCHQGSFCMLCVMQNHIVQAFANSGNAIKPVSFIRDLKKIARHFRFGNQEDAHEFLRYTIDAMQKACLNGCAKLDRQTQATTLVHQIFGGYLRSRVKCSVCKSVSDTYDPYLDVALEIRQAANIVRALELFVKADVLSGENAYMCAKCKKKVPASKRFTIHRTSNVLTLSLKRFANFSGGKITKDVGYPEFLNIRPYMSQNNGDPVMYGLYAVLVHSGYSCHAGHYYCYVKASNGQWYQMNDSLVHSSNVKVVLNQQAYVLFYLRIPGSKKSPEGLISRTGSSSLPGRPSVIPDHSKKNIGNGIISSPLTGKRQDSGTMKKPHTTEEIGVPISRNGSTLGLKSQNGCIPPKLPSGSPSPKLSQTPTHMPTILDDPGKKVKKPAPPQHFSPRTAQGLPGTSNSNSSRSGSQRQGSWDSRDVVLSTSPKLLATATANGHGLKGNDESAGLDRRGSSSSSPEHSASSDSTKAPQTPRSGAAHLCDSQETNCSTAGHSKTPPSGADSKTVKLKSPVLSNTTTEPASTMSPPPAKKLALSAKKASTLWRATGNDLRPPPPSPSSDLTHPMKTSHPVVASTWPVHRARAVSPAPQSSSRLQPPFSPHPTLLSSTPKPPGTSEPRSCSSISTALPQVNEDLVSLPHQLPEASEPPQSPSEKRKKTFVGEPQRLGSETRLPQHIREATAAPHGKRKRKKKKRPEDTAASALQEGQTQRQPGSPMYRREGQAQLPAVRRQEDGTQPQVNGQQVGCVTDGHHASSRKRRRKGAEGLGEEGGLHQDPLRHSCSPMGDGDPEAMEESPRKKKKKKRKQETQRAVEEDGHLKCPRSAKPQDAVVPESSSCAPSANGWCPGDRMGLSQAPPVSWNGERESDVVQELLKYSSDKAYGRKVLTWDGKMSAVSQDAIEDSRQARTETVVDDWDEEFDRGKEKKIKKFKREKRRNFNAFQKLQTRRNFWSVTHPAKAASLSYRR
In short: as §1

USP38 = target: T2, USP38 (UniProt Q8NB14)
T2 sequence (whole entry): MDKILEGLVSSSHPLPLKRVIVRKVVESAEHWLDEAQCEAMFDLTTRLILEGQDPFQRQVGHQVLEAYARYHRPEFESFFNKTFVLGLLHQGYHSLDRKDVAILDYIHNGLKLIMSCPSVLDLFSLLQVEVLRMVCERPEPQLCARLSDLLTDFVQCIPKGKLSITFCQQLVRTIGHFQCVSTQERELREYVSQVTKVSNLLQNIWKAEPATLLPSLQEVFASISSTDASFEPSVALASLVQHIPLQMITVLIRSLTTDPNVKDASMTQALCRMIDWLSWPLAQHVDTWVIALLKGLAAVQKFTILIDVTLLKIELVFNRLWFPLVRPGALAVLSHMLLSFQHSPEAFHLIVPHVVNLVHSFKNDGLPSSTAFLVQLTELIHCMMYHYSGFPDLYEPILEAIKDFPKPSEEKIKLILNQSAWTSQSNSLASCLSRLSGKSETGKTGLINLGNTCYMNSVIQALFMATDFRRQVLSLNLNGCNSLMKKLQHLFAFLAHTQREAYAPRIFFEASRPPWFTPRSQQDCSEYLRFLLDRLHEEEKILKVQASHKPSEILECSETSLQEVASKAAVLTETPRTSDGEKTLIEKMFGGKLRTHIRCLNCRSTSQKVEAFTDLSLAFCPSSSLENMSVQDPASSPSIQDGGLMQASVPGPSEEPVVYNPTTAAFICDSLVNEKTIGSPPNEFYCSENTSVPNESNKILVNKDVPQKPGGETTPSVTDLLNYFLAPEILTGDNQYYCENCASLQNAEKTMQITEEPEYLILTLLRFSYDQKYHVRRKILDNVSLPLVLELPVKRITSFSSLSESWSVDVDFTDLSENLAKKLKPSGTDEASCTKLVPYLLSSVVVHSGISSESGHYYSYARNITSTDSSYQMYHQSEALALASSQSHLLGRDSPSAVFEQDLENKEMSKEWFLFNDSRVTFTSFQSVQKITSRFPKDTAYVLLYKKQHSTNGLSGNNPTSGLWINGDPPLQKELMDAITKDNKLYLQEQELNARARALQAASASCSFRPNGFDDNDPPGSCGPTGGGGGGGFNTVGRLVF
In short: as §1

USP39 = target: T3, USP39 (UniProt Q53GS9)
T3 sequence (whole entry): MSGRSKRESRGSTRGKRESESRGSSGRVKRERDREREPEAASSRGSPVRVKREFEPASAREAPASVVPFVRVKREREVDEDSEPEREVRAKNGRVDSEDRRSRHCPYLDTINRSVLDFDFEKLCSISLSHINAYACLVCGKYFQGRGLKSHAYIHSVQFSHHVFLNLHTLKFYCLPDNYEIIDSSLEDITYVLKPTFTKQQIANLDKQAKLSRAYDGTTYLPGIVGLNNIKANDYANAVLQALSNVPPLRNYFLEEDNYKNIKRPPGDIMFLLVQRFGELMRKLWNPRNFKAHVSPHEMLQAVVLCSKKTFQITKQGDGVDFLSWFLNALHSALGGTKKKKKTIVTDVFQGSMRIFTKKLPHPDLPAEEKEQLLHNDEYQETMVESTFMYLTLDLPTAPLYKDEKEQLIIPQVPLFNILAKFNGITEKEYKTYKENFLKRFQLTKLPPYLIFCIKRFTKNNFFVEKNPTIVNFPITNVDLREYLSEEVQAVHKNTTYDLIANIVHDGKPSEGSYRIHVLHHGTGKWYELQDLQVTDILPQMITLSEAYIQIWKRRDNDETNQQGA
In short: as §1

USP4 = target: T4, USP4 (UniProt Q13107)
T4 sequence (whole entry): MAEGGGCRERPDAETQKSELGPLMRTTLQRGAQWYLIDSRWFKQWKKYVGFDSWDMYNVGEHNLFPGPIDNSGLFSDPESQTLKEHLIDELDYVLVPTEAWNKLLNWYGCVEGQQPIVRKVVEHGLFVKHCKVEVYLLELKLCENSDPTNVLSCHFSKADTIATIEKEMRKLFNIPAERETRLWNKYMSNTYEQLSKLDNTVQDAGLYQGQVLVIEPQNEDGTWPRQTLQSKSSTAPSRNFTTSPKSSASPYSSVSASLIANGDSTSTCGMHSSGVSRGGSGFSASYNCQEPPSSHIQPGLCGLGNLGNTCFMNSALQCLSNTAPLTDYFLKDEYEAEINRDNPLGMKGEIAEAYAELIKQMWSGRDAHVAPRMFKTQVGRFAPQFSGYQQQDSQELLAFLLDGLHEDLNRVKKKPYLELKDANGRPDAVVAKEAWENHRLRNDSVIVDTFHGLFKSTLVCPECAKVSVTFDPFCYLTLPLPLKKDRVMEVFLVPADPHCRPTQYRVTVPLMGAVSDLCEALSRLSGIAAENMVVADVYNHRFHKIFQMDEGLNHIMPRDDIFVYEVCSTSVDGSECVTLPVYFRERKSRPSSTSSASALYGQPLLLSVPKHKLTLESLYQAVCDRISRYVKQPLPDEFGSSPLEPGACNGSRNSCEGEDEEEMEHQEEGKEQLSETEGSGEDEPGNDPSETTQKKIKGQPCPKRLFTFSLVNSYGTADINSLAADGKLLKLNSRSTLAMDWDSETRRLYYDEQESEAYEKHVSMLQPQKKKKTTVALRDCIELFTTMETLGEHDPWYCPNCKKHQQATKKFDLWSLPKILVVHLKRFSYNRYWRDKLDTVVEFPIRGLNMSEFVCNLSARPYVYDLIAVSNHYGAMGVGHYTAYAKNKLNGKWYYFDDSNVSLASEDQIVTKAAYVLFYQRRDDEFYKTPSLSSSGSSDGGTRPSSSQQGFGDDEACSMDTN
In short: as §1

Measured: log2 ratio of Biotin-Ahx-Ub-VS probe labelling

USP34, sequence (Q70CQ2 whole entry, the tested form may be a part): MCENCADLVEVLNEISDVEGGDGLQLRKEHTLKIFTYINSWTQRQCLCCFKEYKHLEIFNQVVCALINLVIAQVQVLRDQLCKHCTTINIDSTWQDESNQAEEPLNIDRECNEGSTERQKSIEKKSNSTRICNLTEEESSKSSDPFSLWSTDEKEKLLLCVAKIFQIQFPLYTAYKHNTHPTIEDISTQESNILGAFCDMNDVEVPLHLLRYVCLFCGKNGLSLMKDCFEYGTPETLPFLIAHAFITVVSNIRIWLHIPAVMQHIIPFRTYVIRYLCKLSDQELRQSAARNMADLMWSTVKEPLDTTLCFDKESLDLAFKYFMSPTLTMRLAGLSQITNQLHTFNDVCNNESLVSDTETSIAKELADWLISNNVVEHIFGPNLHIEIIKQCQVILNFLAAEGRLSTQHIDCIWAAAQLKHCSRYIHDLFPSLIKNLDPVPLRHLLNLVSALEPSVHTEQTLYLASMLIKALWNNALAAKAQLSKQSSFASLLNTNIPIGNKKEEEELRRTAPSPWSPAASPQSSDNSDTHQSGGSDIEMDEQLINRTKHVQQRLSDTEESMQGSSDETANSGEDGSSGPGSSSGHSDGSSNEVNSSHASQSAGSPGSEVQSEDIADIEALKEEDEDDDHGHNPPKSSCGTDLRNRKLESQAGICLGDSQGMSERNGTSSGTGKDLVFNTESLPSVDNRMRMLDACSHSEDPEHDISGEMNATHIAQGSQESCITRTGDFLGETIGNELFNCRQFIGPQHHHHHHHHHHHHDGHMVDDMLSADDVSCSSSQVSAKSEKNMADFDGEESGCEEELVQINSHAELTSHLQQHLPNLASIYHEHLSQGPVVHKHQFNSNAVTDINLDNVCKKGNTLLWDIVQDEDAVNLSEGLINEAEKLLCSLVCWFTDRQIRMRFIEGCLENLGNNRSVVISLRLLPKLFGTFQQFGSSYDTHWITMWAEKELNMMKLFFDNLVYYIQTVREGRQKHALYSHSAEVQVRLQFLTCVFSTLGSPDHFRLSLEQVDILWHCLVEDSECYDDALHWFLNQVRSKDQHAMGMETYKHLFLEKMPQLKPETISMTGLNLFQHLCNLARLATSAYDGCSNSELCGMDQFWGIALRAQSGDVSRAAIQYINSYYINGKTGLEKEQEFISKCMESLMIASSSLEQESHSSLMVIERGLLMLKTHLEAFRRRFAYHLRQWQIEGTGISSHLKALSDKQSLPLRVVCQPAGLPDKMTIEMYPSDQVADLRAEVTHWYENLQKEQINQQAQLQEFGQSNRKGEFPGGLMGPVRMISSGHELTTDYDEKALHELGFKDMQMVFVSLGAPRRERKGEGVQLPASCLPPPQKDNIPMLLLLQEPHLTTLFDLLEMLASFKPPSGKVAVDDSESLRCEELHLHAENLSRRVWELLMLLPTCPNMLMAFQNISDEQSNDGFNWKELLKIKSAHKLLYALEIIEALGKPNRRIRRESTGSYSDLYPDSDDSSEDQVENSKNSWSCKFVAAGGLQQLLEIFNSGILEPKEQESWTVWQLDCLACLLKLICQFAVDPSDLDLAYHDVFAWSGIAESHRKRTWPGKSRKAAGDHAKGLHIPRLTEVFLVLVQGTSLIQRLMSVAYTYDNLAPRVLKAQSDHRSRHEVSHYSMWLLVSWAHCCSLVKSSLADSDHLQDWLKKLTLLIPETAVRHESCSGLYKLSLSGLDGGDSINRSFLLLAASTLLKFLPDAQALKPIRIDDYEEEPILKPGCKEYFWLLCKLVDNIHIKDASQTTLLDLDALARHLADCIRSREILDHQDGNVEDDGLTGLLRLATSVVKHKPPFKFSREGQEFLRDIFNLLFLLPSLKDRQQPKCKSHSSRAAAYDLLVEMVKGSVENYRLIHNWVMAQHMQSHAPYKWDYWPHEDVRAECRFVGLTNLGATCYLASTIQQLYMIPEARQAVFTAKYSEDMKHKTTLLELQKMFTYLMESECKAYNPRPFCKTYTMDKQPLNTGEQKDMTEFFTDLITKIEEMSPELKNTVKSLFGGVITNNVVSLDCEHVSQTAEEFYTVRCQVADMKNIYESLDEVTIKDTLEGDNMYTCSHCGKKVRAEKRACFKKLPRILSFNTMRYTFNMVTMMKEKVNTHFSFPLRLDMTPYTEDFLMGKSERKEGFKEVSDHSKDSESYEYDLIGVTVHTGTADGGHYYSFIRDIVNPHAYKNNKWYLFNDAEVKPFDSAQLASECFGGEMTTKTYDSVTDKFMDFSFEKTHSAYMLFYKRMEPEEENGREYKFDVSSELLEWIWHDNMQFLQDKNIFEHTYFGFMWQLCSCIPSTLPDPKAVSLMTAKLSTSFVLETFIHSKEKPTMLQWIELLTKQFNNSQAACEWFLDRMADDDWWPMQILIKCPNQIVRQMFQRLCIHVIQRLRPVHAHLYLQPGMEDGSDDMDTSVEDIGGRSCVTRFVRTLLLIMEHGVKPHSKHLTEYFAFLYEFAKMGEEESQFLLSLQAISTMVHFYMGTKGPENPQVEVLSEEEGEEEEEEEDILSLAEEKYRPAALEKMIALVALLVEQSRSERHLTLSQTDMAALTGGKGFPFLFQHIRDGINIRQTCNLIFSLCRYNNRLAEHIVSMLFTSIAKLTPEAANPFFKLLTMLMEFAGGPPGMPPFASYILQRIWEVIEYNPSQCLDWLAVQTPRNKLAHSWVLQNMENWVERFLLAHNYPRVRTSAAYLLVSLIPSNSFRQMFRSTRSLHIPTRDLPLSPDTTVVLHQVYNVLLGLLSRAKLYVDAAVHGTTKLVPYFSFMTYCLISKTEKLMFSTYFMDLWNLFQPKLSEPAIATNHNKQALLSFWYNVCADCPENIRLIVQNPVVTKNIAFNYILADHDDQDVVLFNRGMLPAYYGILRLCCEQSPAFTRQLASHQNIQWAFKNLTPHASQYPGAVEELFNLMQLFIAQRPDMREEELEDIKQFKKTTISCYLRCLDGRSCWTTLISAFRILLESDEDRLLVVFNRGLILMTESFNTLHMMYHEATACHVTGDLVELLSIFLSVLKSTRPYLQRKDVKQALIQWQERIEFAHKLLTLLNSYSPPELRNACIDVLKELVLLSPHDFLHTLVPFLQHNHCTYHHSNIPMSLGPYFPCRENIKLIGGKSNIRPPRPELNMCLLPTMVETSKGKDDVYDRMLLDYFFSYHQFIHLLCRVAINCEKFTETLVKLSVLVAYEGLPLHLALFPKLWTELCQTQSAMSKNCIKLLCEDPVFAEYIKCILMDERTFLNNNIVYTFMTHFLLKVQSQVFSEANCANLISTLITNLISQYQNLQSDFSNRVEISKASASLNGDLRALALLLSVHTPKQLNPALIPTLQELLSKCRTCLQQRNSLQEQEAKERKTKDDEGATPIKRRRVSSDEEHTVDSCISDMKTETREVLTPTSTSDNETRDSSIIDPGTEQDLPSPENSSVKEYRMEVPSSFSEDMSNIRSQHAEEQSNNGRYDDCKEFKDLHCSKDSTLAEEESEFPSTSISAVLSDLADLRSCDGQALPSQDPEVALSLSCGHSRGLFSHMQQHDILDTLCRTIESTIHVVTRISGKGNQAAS

O=C(CCl)N1CCN(c2nc3ccccc3o2)CC1
inactive: USP34 -0.0431 | USP36 -0.047 | USP38 -0.41 | USP39 -0.00936 | USP4 -0.445
